Sm TGR block = S. mansoni TGR enzyme inhibition | Q962Y6 | purified TGR, DTNB reduction, TNB absorbance 405 nm | Potency, µM (highest dose often 114 µM), for the others: at the highest dose activity change, negative = inhibition, hits mostly inhibitors | 3% of 360,000 active | AID 485364; active = well fitted inhibition curve with a large enough effect; inconclusive = small, poorly fitted or top-dose-only effect; inactive = no such curve, though single readings can be large or run the other way; note: potency is the fitted concentration of half-maximal effect; % is set by controls: 0 for no effect and ±100 for the full control effect; nearly all actives have a fitted effect of over 60% in size
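TGR 20 nM + NADPH 100 uM (dispensed conc.), cpd preinc 15 min RT; start with NADPH (500 uM addition) then DTNB (15 mM addition). Kinetic TNB absorbance, 405 nm filter. Four-parameter Hill fit across titration.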
FMDV inh = blocks foot and mouth disease virus. FMDV antiviral cell-based qHTS. Potency, µM (titrated, usually from 57.9 µM), for inactives: at the highest dose activity change, negative = inhibition, most hits filed as inhibitors. 1.2% of 410,000 active; calls by dose curve; tested in HEK293T cells; note: read-out not given here; potency is the fitted concentration of half-maximal effect; % is set by controls: 0 for no effect and ±100 for the full control effect; nearly all actives have a fitted effect of over 45% in size
Cycloheximide cs = counter-screen for Shiga toxin inhibitors: cycloheximide protein synthesis inhibition; 12% of 300,000 active; max response, %; cell reporter, cycloheximide protein synthesis inhibition counterscreen; in the data active = max response mostly above about 13%, no sharp cut-off; inactive = mostly below about 14%; note: read at 38.3 µM for the half of the compounds with a filed dose; 0% is about no effect
Shiga toxin inh = inhibitors of Shiga toxin in Vero cells; inhibition, % at 38.7 µM; Vero cells, Shiga toxin protein synthesis inhibition reporter; 9.2% of 290,000 active; in the data active = inhibition mostly above about 28%, no sharp cut-off; inactive = mostly below about 43%; note: 0% is about no effect
An asterisk follows results filed as active; [ ] = dose if it differs, or a comment. Shown are actives, neighbours in structure and some others; about 12% of the full set was active somewhere.

Screening CC(C)CCn1c(=O)c2ccccc2n2c(CCl)nnc12 returned Sm TGR block 3.16µM*, FMDV inh 31.6µM*, Cycloheximide cs 7.4 and Shiga toxin inh 1.9.
Cn1c(=O)c2c(SCC(=O)Nc3ccc(F)cc3F)nc(C3CCCC3)nc2n(C)c1=O was read as Sm TGR block 2.5% and FMDV inh inconclusive.
COc1cccc(Nc2ccc3cc(S(=O)(=O)N4CCC(C)CC4)ccc3n2)c1 was read as Sm TGR block 8.1% and FMDV inh -15.0%.
COc1ccc(C(=O)C[n+]2ccccc2/C=N/O)cc1 was read as Sm TGR block -12.5%, FMDV inh 11.3%, Cycloheximide cs 19.2* and Shiga toxin inh 56.2.
Screening CCOC(=O)c1sc(NC(C)=O)cc1C returned Sm TGR block 5.0%, FMDV inh 1.2%, Cycloheximide cs 1.2 and Shiga toxin inh 34.6.
COc1cccc2c(=O)c(SC(F)(F)C(F)C(F)(F)F)c(C)[nH]c12 (configuration not stated) was read as Sm TGR block 2.2%, FMDV inh 66.5%, Cycloheximide cs 33.5 and Shiga toxin inh 52.0*.
`Cc1ccc(C(=O)Nc2cc(Cl)ccc2OC(=O)c2ccc(C)cc2)cc1` gave Sm TGR block 1.8%, Cycloheximide cs 35.7* and Shiga toxin inh 97.8*.
Screening COc1ccc(OC)c(N=Cc2c(O)c3ccccc3oc2=O)c1 returned Sm TGR block -2.1%, FMDV inh 28.1%, Cycloheximide cs 2.0 and Shiga toxin inh -11.4.
`Nc1nc2ccccc2n1C(=O)c1ccc(F)cc1` gave Sm TGR block 0.0%, FMDV inh -66.1%, Cycloheximide cs 16.3* and Shiga toxin inh 48.6.
Screening CCOC(=O)C1CCN(C(=O)c2cc3ccc(OC)cc3[nH]2)CC1 returned Sm TGR block -2.5%, FMDV inh 74.4%, Cycloheximide cs 26.8* and Shiga toxin inh 47.6.
For O=C(COc1ccccc1Cl)Nc1ccc(C(=O)O)cc1NC(=O)COc1ccccc1Cl the results were Sm TGR block 4.2%, FMDV inh inconclusive, Cycloheximide cs 9.5 and Shiga toxin inh 16.1.
For CCOC(=O)CSc1nc2ccc(N3CCOCC3)cc2c(=O)n1Cc1ccccc1 the results were Sm TGR block 6.5%, FMDV inh 21.6%, Cycloheximide cs 18.2* and Shiga toxin inh 51.3.
COC(=O)Cc1ccc(NC(=O)c2ccc3c(c2)C(=O)N(CC2CCCO2)C3=O)cc1 (configuration not stated) was read as Sm TGR block -23.1%, FMDV inh 28.2µM*, Cycloheximide cs 0.8 and Shiga toxin inh -5.1.
For O=C(C1CCN(c2nc3ccc(Br)cc3s2)CC1)N1CCC2(CC1)OCCO2 the results were Sm TGR block -3.1%, FMDV inh -27.5%, Cycloheximide cs 29.6* and Shiga toxin inh 59.2*.
Screening O=C(C1CC12CCN(Cc1cccc3cccnc13)CC2)N1CCN(Cc2cccs2)CC1 (configuration not stated) returned FMDV inh -8.8%.
COCC(C)n1c(SCC(=O)NC(=O)Nc2ccc3c(c2)OCCO3)nc2ccccc2c1=O (configuration not stated) was read as Sm TGR block -2.5%, Cycloheximide cs 33.4* and Shiga toxin inh 64.9*.
O=C(O/N=C1\CCCc2ccccc21)c1cccc(Cl)c1 was read as Sm TGR block -17.4%, FMDV inh 16.5%, Cycloheximide cs 13.3* and Shiga toxin inh 7.4.
For CCC(=O)OCC(=O)[C@@]1(OC(=O)CC)[C@@H](C)C[C@@H]2[C@H]3CCC4=CC(=O)C=C[C@]4(C)[C@@]3(F)[C@@H](O)C[C@@]21C the results were Cycloheximide cs 11.7 and Shiga toxin inh -7.0.
Screening CSC1=N/C(=C\c2ccc(C)o2)C(=O)S1 returned Sm TGR block -2.2%[11.4 µM], FMDV inh 13.4%, Cycloheximide cs 4.5 and Shiga toxin inh -12.2.
Screening CCNC(=S)NNC(=O)c1csc(C(C)C)c1 returned Sm TGR block 1.8%, FMDV inh 53.2%, Cycloheximide cs 51.2* and Shiga toxin inh 77.0*.
Screening CN(C)c1cccc(C(=O)Nc2nnc(Cc3ccccc3)s2)c1 returned Sm TGR block -0.5%, FMDV inh 26.1%, Cycloheximide cs 26.1* and Shiga toxin inh 96.1*.
Screening CCSc1ncc(Cl)c(C(=O)Nc2ccc(S(=O)(=O)Nc3nccc(C)n3)cc2)n1 returned Sm TGR block 3.3% and FMDV inh 48.6%.
For COc1ccc(CNC(=O)CCc2cn(C)c3ccccc23)cc1 the results were Sm TGR block -3.4% and FMDV inh 7.8%.
Screening N#Cc1c(NC(=O)c2ccco2)sc2c1CCC2 returned Sm TGR block -7.2%, FMDV inh 54.5%, Cycloheximide cs -3.9 and Shiga toxin inh -25.2.
COc1ccc(/C=C(\C#N)C(=O)NCc2ccccc2)cc1 was read as Sm TGR block 15.1%, FMDV inh 19.4%, Cycloheximide cs 34.0* and Shiga toxin inh 86.9*.
Screening NC(=S)NN=Cc1ccc(-c2ccc(S(=O)(=O)Nc3ncccn3)cc2)o1 returned FMDV inh -13.9%.
`Cc1cccc(S(=O)(=O)Nc2ccc3c(c2)OCCO3)c1` gave Sm TGR block -8.4%, FMDV inh 44.9%, Cycloheximide cs 0.7 and Shiga toxin inh -8.0.
Screening COc1ccc(-c2cc(C(=O)N3CCCCC3C)no2)cc1OC (configuration not stated) returned Sm TGR block 0.1% and FMDV inh 59.8%.
`CC(NC(=O)/C=C/c1ccco1)c1nc2ccccc2n1Cc1c(Cl)cccc1Cl` (configuration not stated) gave Sm TGR block 25.1µM*, FMDV inh -22.9%, Cycloheximide cs 21.6* and Shiga toxin inh 44.0*.
`CN(Cc1ccccc1)C(=O)CN1C(=O)c2ccccc2C1=O` gave Sm TGR block -10.5%, FMDV inh 11.5% and Cycloheximide cs -3.4.
CSc1nn(Cc2ccccc2C)c(NC(C)=O)c1S(=O)(=O)c1ccc(C)cc1 was read as Sm TGR block 0.7% and FMDV inh -11.9%.
COc1cccc(-c2nnc(NC(=O)c3cccs3)s2)c1 was read as Sm TGR block 0.2%, FMDV inh 23.9%, Cycloheximide cs 11.6 and Shiga toxin inh 14.1.
Screening O=C(c1cc2nc(-c3ccco3)cc(C(F)(F)F)n2n1)N1CCCc2ccccc21 returned Sm TGR block -28.9%, FMDV inh inconclusive, Cycloheximide cs 7.3 and Shiga toxin inh 52.2.
For CCCC(O)(CCN(C)C)c1ccc(OC)cc1 (configuration not stated) the results were Sm TGR block 11.2µM*, FMDV inh -16.8%, Cycloheximide cs -5.6 and Shiga toxin inh -7.4.
Cc1ccc(C)c(NC(=O)CCS(=O)(=O)c2cccc3nsnc23)c1 was read as Sm TGR block -5.0% and FMDV inh 5.7%.
Screening O=C(Nc1ccc(Cl)cc1)N1CCC(c2ccccc2)C1 (configuration not stated) returned Sm TGR block 0.6%, FMDV inh -4.4%, Cycloheximide cs 41.8* and Shiga toxin inh 116.3*.
`CCOC(=O)c1cccc(NC(=O)Cn2ncc3c(=O)oc4ccccc4c32)c1` gave Sm TGR block 9.7% and FMDV inh -21.3%.
COc1ccc(-c2nc3ccccc3nc2-c2ccccc2)cc1 was read as Sm TGR block 1.2%, FMDV inh inconclusive, Cycloheximide cs -1.5 and Shiga toxin inh -11.0.

Compound activity from PubChem.
